# Experimental data published in PubChem BioAssay (Tox21).
# Records with an inconclusive call do not appear. Entries that show only a call come without a potency. Activity calls are given as the source filed them. Calls follow the shape of the full dose curve.
# Molecular target: Beta-2 adrenergic receptor (Homo sapiens) (UniProt P07550)
# Assay: Adrenergic beta2 receptor (ADRB2) small molecule agonists, cell-based qHTS assay (AID 1963593)
# Conditions: CHO-ADRB2 cells, cAMP HTRF, 30 min; series mostly up to 42.5 µM
# Description: National Center for Advancing Translational Sciences [NCATS]
# Division of Preclinical Innovation [DPI]
# U.S. Environmental Protection Agency [EPA]
# National Institutes of Environmental Health Sciences [NIEHS]
# National Toxicology Program [NTP]
# U.S. Food and Drug Administration [FDA]
# Beta adrenergic receptors (Beta-ARs) belong to the G-protein coupled receptor (GPCR) superfamily, includes three subtypes - beta1, beta2, and beta3. Beta1-AR is the predominant receptor subtype expressed in the heart, and beta2-AR is expressed in the kidney, lung, blood vessel and in the heart, and beta3 is found in the adipocytes. Beta1 and 2 ARs couple to Gs protein and elevate cyclic adenosine mono phosphate (cAMP), which activates protein kinase A and leads to the downstream signaling responsible for the physiological actions. Beta-AR agonists or antagonists are the most prescribed therapeutic agents for heart failure and asthma, and these were one of the first target receptors for the rational drug design. Tox21 10K compound library was screened using the cAMP-Gs dynamic assay (Cisbio Bioassays, Shelton, CT) to identify agonists/antagonists of the Gs-coupled human adrenergic, beta2 receptor (ADRB2) in the CHO-ADRB2 cell line (Codex BioSolutions, Inc. Gaithersburg, MD), which stably over-expresses ADRB2. The principle of cAMP-Gs dynamic assay is based on HTRF technology, which facilitates the fluorescence resonance energy transfer (FRET) between donor Europium cryptate and acceptor d2-labeled cAMP. The cAMP generated within cells competes with the red acceptor, d2-labled cAMP, for binding to the monoclonal anti-cAMP-cryptate (Europium donor). An increase in intracellular cAMP leads to the disruption of FRET signal, and the signal is inversely proportional to the cAMP concentration. Isoproterenol HCl (Sigma-Aldrich, St. Louis, MO) was used as a positive control in the screening.
# Tox21 Assay Protocol Summary:
# CHO-ADRB2 cells were dispensed at 1,000/well in 4uL assay medium into white/solid 1536-well plates (Greiner Bio-One North America Inc., Monroe, NC) using a Multidrop Combi dispenser (ThermoFisher Scientific, Waltham, MA). The assay plates were incubated at 37C and 5% CO2 for an overnight (18-20hr). Then positive control and test compounds dissolved in DMSO were transferred to the assay plates at 23nL using a Pintool station (Wako, San Diego, CA). Following the compound and positive control transfer, 1uL stimulation mix containing 100uM IBMX and 25uM Ro-20-1724 was added to each well of the assay plates using BioRAPTR Flying Reagent Dispenser (FRD, Beckman Coulter, Brea, CA). The assay plates were incubated at room temperature for 0.5hr. Then 2.5ul each d2-labled cAMP and anti-cAMP-cryptate solutions were added separately to each well of the assay plates using an FRD and the assay plates were incubated at room temperature for 1hr.
# Potency is read from the fitted curve at half-maximal effect.
# Beta-2 adrenergic receptor (Homo sapiens), sequence (P07550 whole entry, looked up): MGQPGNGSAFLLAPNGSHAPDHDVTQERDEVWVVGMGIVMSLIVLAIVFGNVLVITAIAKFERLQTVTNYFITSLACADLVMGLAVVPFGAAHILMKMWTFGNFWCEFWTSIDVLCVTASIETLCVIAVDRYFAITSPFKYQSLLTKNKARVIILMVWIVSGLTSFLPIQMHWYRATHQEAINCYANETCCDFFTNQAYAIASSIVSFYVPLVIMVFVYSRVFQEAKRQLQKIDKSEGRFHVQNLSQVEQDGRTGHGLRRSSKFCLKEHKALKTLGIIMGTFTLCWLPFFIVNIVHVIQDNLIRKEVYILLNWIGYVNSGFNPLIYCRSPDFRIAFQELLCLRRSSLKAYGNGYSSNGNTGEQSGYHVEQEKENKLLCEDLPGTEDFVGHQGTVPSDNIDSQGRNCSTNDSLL
row,Structure (SMILES),Potency
1,C[Si](NC1CCCCC1)(NC1CCCCC1)NC1CCCCC1,inactive
2,CCCCCc1ccco1,inactive
3,O=C(O)Cc1sc(-c2ccccc2)nc1-c1ccc(Cl)cc1,inactive
4,CCOC(=O)C1CC(=O)C(=C(O)C2CC2)C(=O)C1 (stereo not given),inactive
5,CCCCCCCCCC[N+](C)(C)[O-],inactive
6,O=C(O)CCN(C1(C(=O)NO)CCCC1)S(=O)(=O)c1ccc(Oc2ccc(F)cc2)cc1,inactive
7,COc1ccc(-c2coc3cc(O)ccc3c2=O)cc1,inactive
8,CC[C@H]1OC(=O)[C@H](C)[C@@H](O[C@H]2C[C@@](C)(OC)[C@@H](O)[C@H](C)O2)[C@H](C)[C@@H](O[C@@H]2O[C@H](C)C[C@H](N(C)C)[C@H]2O)[C@](C)(OC)C[C@@H](C)C(=O)[C@H](C)[C@@H](O)[C@]1(C)O,inactive
9,CCCCCCCCc1ccc(S(=O)(=O)O)cc1,inactive
10,CCNS(=O)(=O)c1ccc(C)cc1,inactive
11,OC(CCCN1CCCCC1)(c1ccccc1)c1ccccc1,inactive
12,CCCCCCCCCCCSCC(=O)O,inactive
13,Cc1nc2n(c(=O)c1CCN1CCC(c3noc4cc(F)ccc34)CC1)CCC[C@H]2O,inactive
14,CNc1c2c(nn1C)CCCC2,inactive
15,Nc1ccc(S(=O)(=O)NCc2ccccc2)cc1,inactive
16,CC(C)OC(=O)C(C(=O)OC(C)C)=C1SC=CS1,inactive
17,CO[Si](OC)(OC)OC,inactive
18,CCN1CC(CCN2CCOCC2)C(c2ccccc2)(c2ccccc2)C1=O (stereo not given),inactive
19,CN1CCN(N)CC1,inactive
20,Nc1cnn([C@@H]2O[C@H](CO)[C@@H](O)[C@H]2O)c(=O)n1,inactive

row,Structure (SMILES),Potency
1,Nc1ccc(S(=O)(=O)Nc2ccnn2-c2ccccc2)cc1,inactive
2,CC(C)=CCC[C@@](C)(O)[C@H]1CC=C(C)CC1,inactive
3,Nc1nc(-c2ccc([N+](=O)[O-])cc2)cs1,inactive
4,O=C(Nc1ccccc1)c1cc([N+](=O)[O-])ccc1Cl,inactive
5,CC1=CC[C@H](C(C)C)C=C1,inactive
6,CCC(C)CCCC(C)(C)O (stereo not given),inactive
7,COC(=O)c1ccc(NC(C)=O)cc1OC,inactive
8,C#CCN[C@@H]1CCc2ccccc21,29.8 µM (active)
9,CNCc1ccccc1,inactive
10,Cc1ccc(C=O)s1,inactive
11,c1ccc2c(CC3=NCCN3)cccc2c1,inactive
12,O=C(CCOCCOCCOCCOCCC(=O)Nc1c(I)cc(I)c(C(=O)O)c1I)Nc1c(I)cc(I)c(C(=O)O)c1I,inactive
13,CCCSS/C(CCO)=C(\C)N(C=O)Cc1cnc(C)nc1N,inactive
14,CC(C)c1ccc(C#N)cc1,inactive
15,O=C1OCc2ccccc21,inactive
16,CO[Si](CCCS)(OC)OC,inactive
17,NC(=O)C1(N2CCCCC2)CCN(CCCC(=O)c2ccc(F)cc2)CC1,inactive
18,CCN1CCCC1CNC(=O)c1cc(S(N)(=O)=O)ccc1OC (stereo not given),inactive
19,NC(=O)c1cn(Cc2c(F)cccc2F)nn1,inactive
20,CCN1CCCC1CNC(=O)c1cc(S(=O)(=O)CC)c(N)cc1OC (stereo not given),inactive
